Screening data (PubChem)
FMDV inh – High Throughput Screening for Foot and Mouth Disease Virus Antivirals; 410,000 compounds, 1.2% hits; FMDV antiviral cell-based qHTS; Potency, µM (highest dose often 57.9 µM), without a hit: top-dose activity change, negative = inhibition, hits mostly inhibitors; calls by dose curve; tested in HEK293T cells; note: read-out not given here; potency is the fitted concentration of half-maximal effect; % is set by controls: 0 for no effect and ±100 for the full control effect; nearly all actives have a fitted effect of over 45% in size
Shiga toxin inh – A qHTS for Small Molecule Inhibitors of Shiga Toxin | Vero cells, Shiga toxin protein synthesis inhibition reporter | inhibition, % at 38.7 µM | AID 2315, 2010 | 290,000 compounds, 9.2% hits; in the data active = inhibition mostly above about 28%, no sharp cut-off; inactive = mostly below about 43%; note: 0% is about no effect
HCV inh – qHTS Assay for Inhibitors of Hepatitis C Virus (HCV); Huh7.5.1 HCVcc-Cre infection, luciferase reporter, 44 h; Potency, µM (titrated, usually from 41.8 µM), inactives show at the highest dose activity change, negative = inhibition, usual class: inhibitors; 340,000 compounds, 3.4% hits; AID 651820, 2012; note: potency is the fitted concentration of half-maximal effect; % is set by controls: 0 for no effect and ±100 for the full control effect
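Compounds are dispensed onto cells plated 4 h earlier at 1,000 per well, with HCVcc-Cre virus (about 0.5 moi) added next. Following 44 h of culture, luminescent signal is measured for 15 sec after 15 min with substrate at room temperature.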
MARV entry inh – qHTS for inhibitors of binding or entry into cells for Marburg Virus; AID 540276, 2011; 300,000 compounds, 1.8% hits; Marburg virus pseudotyped entry inhibition, cell reporter; Potency, µM (series often up to 37.8 µM), for inactives: at the highest dose activity change, negative = inhibition, most hits filed as inhibitors; calls by dose curve; tested in HEK293 cells; note: potency is the fitted concentration of half-maximal effect; % is set by controls: 0 for no effect and ±100 for the full control effect
LASV entry inh – qHTS for Inhibitors of binding or entry into cells for Lassa Virus; Lassa virus pseudotype entry inhibition, cell reporter; Potency, µM (series often up to 37.9 µM), inactives show at the top dose activity change, negative = inhibition, most hits filed as inhibitors; 300,000 compounds, 1.2% hits; calls by dose curve; tested in HEK293 cells; note: potency is the fitted concentration of half-maximal effect; % is set by controls: 0 for no effect and ±100 for the full control effect; nearly all actives have a fitted effect of over 50% in size
CHX counter – Cycloheximide Counterscreen for Small Molecule Inhibitors of Shiga Toxin | cell reporter, cycloheximide protein synthesis inhibition counterscreen | max response, % | 300,000 compounds, 12% hits; in the data active = max response mostly above about 13%, no sharp cut-off; inactive = mostly below about 14%; note: read at 38.3 µM for the half of the compounds with a filed dose; 0% is about no effect
HCV inh confirm – qHTS Assay for Inhibitors of Hepatitis C Virus (HCV): Confirmation Assay for Cherry-picked Compounds; shares compounds with HCV inh; Potency, µM (titrated, usually from 41.8 µM), inactives show at the highest dose activity, negative = inhibition, usual class: inhibitors; 640 compounds, 78% hits; HCVcc-Cre infectious virus cell assay, luciferase, inhibition; note: potency is the fitted concentration of half-maximal effect; nearly all actives have a fitted effect of over 80% in size
HCV cytotox – qHTS Assay for Inhibitors of Hepatitis C Virus (HCV): Cytotoxicity Counterscreen for Cherry-picked Compounds; shares compounds with HCV inh; HCV host cell line cytotoxicity counterscreen; Potency, µM (top dose mostly 41.8 µM), inactives show at the top dose activity change, negative = cytotoxicity, actives largely listed as inhibitors; 640 compounds, 22% hits;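 note: potency is the fitted concentration of half-maximal effect; 44 h compound exposure; % is set by controls: 0 for no effect and ±100 for the full control effect; nearly all actives have a fitted effect of over 55% in size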
Starred values were filed as active, the others as inactive; [ ] = dose if it differs, or a comment. Hits are enriched below; roughly 13% of the tested compounds scored in any of these assays. Unless noted, calls come from the whole dose curve; as a rule, active = well fitted curve in the direction sought with a large enough effect; inconclusive = small, poorly fitted or top-dose-only effect, or another doubt; inactive = no such curve, though single readings can be large; an effect the other way counts as inactive or inconclusive.

How did CCOc1cccc2sc(N(CCCN(C)C)C(=O)c3ccc(S(=O)(=O)N(C)Cc4ccccc4)cc3)nc12 do in these assays?
FMDV inh: inconclusive; Shiga toxin inh: -19; HCV inh: 5µM*; MARV entry inh: inconclusive; LASV entry inh: inconclusive; CHX counter: -10; HCV inh confirm: 14µM*; HCV cytotox: -29%

What do the screens show for `Cn1c(=O)c2c(nc(SCc3ccccc3)n2Cc2ccc(Cl)cc2)n(C)c1=O`?
FMDV inh: inconclusive; Shiga toxin inh: 0; HCV inh: inconclusive; MARV entry inh: -22%[46.1 µM]; LASV entry inh: inconclusive; CHX counter: -4

How did CCCOc1ccc(-c2nc(-c3ccc([N+](=O)[O-])cc3)cs2)cc1 do in these assays?
FMDV inh: 4%; Shiga toxin inh: 2; HCV inh: -19%; CHX counter: -1

Results for CCN1CCN(c2ccc(NC(=O)c3cccc(OCc4ccccc4)c3)cc2)CC1 ?
FMDV inh: -5%; Shiga toxin inh: 8; HCV inh: 4.5µM*; MARV entry inh: inconclusive; LASV entry inh: -1%; CHX counter: 4; HCV inh confirm: 8.9µM*; HCV cytotox: 7%

Results for Cc1oc(-c2ccccc2)cc1C(=O)NCc1ccncc1 ?
FMDV inh: -26%; Shiga toxin inh: -17; HCV inh: -16%; CHX counter: 1

What do the screens show for `O=c1oc2ccccc2cc1-c1csc(Cc2nc(-c3ccc(Br)cc3)cs2)n1`?
FMDV inh: -16%; Shiga toxin inh: 4; HCV inh: inconclusive; MARV entry inh: -20%; LASV entry inh: -28%; CHX counter: 7

Results for COc1ccc(C(CNC(=O)c2cccc(S(=O)(=O)N3CCCC(C)C3)c2)N(C)C)cc1 (configuration not stated) ?
FMDV inh: -16%; HCV inh: inconclusive

What do the screens show for `CN(CC(=O)Nc1cccc(S(=O)(=O)N2CCCC2)c1)CC(=O)Nc1ccc(F)c(F)c1F`?
FMDV inh: -21%; HCV inh: inconclusive; MARV entry inh: inconclusive; LASV entry inh: inconclusive

Results for CCOc1ccc(NC(=O)CN(C)Cc2cc(=O)n3c(-c4ccccc4)csc3n2)cc1OCC ?
FMDV inh: -18%; Shiga toxin inh: -5; HCV inh: 6.3µM*; MARV entry inh: 2%[46.1 µM]; LASV entry inh: -3%; CHX counter: 2; HCV inh confirm: inconclusive; HCV cytotox: 25%

How did COCCn1c(=N)c(S(=O)(=O)c2ccc(F)cc2)cc2c(=O)n3cccc(C)c3nc21 do in these assays?
FMDV inh: -10%; Shiga toxin inh: -13; HCV inh: inconclusive; CHX counter: -1

How did COc1ccc(N2CCN(c3cc(C)c4ccc(O)cc4n3)CC2)cc1 do in these assays?
FMDV inh: -23%; Shiga toxin inh: 17; HCV inh: 3%; CHX counter: 1

Results for c1coc(CNc2nc3nonc3nc2NCc2ccco2)c1 ?
FMDV inh: inconclusive; Shiga toxin inh: -5; HCV inh: inconclusive; MARV entry inh: inconclusive; LASV entry inh: -10%; CHX counter: 4; HCV inh confirm: 2.2µM*; HCV cytotox: -23%

How did CC(=O)N(C)c1ccc(OCC(O)Cn2c3ccc(Cl)cc3c3cc(Cl)ccc32)cc1 (configuration not stated) do in these assays?
FMDV inh: inconclusive; Shiga toxin inh: -8; HCV inh: 0.89µM*; MARV entry inh: 11µM*; LASV entry inh: inconclusive; CHX counter: -1; HCV inh confirm: 4µM*; HCV cytotox: 28µM*
